# Values without a mark were called inactive. The rule behind the calls is not given here.
# Experiment: fluorescence polarization artefacts, biochemical, 57K campaign, artefact control, dose response (AID 1342)
# Details: PKD fluorescence polarization interference counter-screen
smiles,measurement,value
C/C(=N\Nc1ncc(Cl)cc1Cl)c1ccccn1,IC50,16.7 µM

# Reference: PubChem BioAssay AID1342 (University of Pittsburgh Molecular Library Screening Center, 2008)
